Screens: PubChem BioAssay, several laboratories
Compounds with a hit are over-represented: about 1.3% of the library has one in this group of screens.
eIF4E-4G inh: inhibitors of eIF4E and eIF4G interaction in translation initiation; P63073+Q04637; TR-FRET eIF4E-eIF4GI(517-606) binding, 2 h; inhibition, % at 21.7 µM; hit rate 0.37% among 220,000; AID 782;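 note: 0% = full FRET control wells and 100% = background wells lacking eIF4GI fragment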
Target sequence (P63073 whole entry, looked up, the tested form may be a part): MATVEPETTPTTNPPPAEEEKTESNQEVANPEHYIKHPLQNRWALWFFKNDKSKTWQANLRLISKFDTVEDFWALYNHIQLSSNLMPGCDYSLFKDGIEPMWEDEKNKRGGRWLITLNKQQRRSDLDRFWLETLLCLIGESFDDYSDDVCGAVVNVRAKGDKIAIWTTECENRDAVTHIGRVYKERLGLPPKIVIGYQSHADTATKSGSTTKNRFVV
Target sequence (Q04637 whole entry, looked up, the tested form may be a part): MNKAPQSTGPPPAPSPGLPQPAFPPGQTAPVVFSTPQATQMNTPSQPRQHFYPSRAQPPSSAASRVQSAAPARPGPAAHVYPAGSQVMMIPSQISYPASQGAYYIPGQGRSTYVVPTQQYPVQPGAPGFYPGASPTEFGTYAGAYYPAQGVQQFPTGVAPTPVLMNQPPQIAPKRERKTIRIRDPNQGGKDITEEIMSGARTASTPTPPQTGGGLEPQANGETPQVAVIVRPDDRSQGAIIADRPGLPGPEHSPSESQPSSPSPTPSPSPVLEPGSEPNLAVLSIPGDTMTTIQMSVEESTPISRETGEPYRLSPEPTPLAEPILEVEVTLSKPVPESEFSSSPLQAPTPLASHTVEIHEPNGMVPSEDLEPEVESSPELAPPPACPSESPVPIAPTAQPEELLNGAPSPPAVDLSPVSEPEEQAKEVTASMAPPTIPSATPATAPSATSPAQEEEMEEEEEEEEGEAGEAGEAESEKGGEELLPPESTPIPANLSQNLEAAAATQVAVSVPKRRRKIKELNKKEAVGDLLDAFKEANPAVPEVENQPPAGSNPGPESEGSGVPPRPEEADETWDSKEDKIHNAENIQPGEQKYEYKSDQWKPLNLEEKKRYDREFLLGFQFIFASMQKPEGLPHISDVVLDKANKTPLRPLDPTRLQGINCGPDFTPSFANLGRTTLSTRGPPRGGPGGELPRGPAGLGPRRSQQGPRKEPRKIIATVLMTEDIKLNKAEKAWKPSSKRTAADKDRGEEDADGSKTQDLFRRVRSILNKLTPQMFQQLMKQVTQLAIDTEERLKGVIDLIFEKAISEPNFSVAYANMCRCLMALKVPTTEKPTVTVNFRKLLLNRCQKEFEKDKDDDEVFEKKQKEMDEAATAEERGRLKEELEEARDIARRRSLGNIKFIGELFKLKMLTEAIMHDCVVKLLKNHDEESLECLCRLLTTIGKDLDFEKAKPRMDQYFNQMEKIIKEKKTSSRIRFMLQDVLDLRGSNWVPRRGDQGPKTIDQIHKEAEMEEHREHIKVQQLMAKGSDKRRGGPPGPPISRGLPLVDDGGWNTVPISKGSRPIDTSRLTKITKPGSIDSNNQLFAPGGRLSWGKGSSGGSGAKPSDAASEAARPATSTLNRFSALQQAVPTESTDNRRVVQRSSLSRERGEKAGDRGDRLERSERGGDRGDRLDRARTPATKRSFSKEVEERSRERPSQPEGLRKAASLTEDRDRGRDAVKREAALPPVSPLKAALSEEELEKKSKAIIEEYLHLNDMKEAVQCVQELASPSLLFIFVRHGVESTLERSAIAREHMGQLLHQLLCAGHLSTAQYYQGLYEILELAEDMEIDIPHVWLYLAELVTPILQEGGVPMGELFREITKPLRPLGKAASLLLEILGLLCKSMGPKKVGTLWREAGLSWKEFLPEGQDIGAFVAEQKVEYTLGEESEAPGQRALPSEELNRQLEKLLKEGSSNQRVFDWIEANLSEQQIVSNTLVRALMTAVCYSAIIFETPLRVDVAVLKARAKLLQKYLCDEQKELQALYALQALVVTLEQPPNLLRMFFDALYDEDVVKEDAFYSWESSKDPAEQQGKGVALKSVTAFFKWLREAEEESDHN
UBC9 SUMO inh: blocks human SUMOylation mediated by UBC9; hit rate 0.36% among 290,000; AID 2006; inhibition, % at 35 µM; HTRF SUMOylation assay, SAE1/SAE2 + UBC9, in vitro; in the data active = inhibition above about 50%, passing the limit was not always enough; inconclusive = no clear call, values can overlap the other calls
p47phox inh: inhibitors of human p47phox binding; P14598; p47phox/p22phox peptide binding, fluorescence polarization, 2 h; inhibition, % at 24.7 µM; hit rate 0.53% among 220,000;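 note: 0% = p47phox with labelled peptide and 100% = labelled peptide alone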
14-3-3 Bad inh: disrupts binding of bovine 14-3-3 zeta to phospho-Bad peptide; P63103; TR-FRET 14-3-3zeta/Dy647-pBad peptide displacement, 1 h; inhibition, % at 21.7 µM; hit rate 0.71% among 220,000; AID 781;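 active = inhibition above about 70%, limit read from the data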;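 note: 0% = full 14-3-3 plus peptide FRET controls and 100% = background without 14-3-3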
Starred values were filed as active, the others as inactive; ? = inconclusive; / = no result given; + = active, no number; ! = not active in a repeat; [ ] = remark or other dose.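 Rule for the calls, unless noted: active = inhibition above about 30% (limit read from the data); inactive = the rest.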

SMILES | eIF4E-4G inh | UBC9 SUMO inh | p47phox inh | 14-3-3 Bad inh
CC(C)CC(=O)N1CCN(Cc2cccc(F)c2)CC1 | 72.5* | 0.7 | -7.1 | 78.7*
Cc1cc(C)n2nc(C(=O)NNC(=O)c3ccc(Cl)cc3)nc2n1 | 1.6 | 6.4 | 36.1* | -2.1
Cc1ccc(-c2ccc(/C=N/N=C3/NC(=O)C(CC(=O)O)S3)o2)c([N+](=O)[O-])c1 (configuration not stated) | 9.9 | -1.6 | -11.8 | 14.0
Oc1[nH]c(=S)sc1/C=C1\C(c2ccccc2)=Nc2ccccc21 | 1.4 | 18.7 | 32.4* | -8.9
Cc1c(NC(=O)CN2CC(C)OC(C)C2)c(=O)n(-c2ccccc2)n1C (configuration not stated) | 9.1 | -1.0 | -1.9 | 85.8*
CCOc1ccccc1C(=O)N1CCCCC1C (configuration not stated) | 4.6 | -3.3 | -3.6 | 6.0
Cc1ccc(S(=O)(=O)N2CCN(C(=O)N(C)C)CC2)cc1 | 1.5 | 13.6 | -8.3 | -10.2
Cc1cc(Br)ccc1OCCCCN1CCCCC1 | -1.8 | 27.6 | 48.3* | 26.9
Cc1ccc2nc3sc(-c4nnc(-c5ccccc5[N+](=O)[O-])o4)c(N)c3cc2c1 | 3.0 | -0.2 | 43.5* | 88.1*[fluorescence artefact?]
O=C(c1ccco1)N1CCN(S(=O)(=O)c2ccc(S(=O)(=O)NC3CCCCC3)cc2)CC1 | 1.8 | 2.2 | -6.0 | 48.9
COc1cccc(CN2CCN(C(=O)CC(C)C)CC2)c1 | 1.7 | 27.5 | -7.2 | 34.0
COc1ccc(O)c(N)c1 | 7.1 | ? | 42.9* | 6.0
CN1CCN(S(=O)(=O)c2ccc(N3CCN(C(c4ccccc4)c4ccccc4)CC3)nc2)CC1 | 3.1 | 21.0 | -16.0 | -10.0
O=C1c2ccccc2-c2nnc(-c3ccc(F)cc3)cc21 | 2.6 | 5.8 | 45.8* | -9.6
COc1ccccc1N1CCN(C2CCCN(S(=O)(=O)c3ccccc3)C2)CC1 (configuration not stated) | / | 5.4 | / | /
O=C(Cn1c(-c2cscn2)nc2ccccc21)Nc1ccc2ccccc2c1 | 2.5 | -1.6 | 13.9 | 36.3
COc1ccc(-c2cncnc2-c2ccc(OC)cc2O)cc1 | / | 10.5 | / | /
Cc1nc(Cl)c2c(n1)NC(=O)CO2 | 2.5 | 10.6 | -15.0 | 0.9
CCCN(CCC)S(=O)(=O)c1ccc(C(=O)OCCN2C(=O)c3cccc4c(N5CCOCC5)ccc(c34)C2=O)cc1 | 30.6*[fluorescence artefact?] | 3.2 | -82.5 | 1.4
CCN1CCN(c2ccc(N=Cc3ccccc3O)cc2)CC1 | 3.7 | 7.6 | 0.3 | -6.0
O=C(O)CSc1nnc(-c2ccc(S(=O)(=O)N3CCCC3)cc2)n1Cc1ccco1 | 3.1 | -2.0 | -6.0 | 84.7*
CS(=O)c1ccc(-n2c(=O)n(Cc3ccccc3)c(=O)c3[nH]cnc32)cc1 (configuration not stated) | / | 16.4 | / | /
COc1cc(CN2CCC(C(=O)N3CCCC(C)C3)CC2)cc(Br)c1O (configuration not stated) | 14.9 | 10.4 | 0.2 | 79.3*
O=C(c1cnccn1)N1CCc2ccccc21 | -0.8 | 6.1 | -5.3 | -17.8
CCOc1c(C)cc(-c2ncccc2O)cc1C | -1.8 | 20.7 | -4.6 | 74.9*!
SMILES | eIF4E-4G inh | UBC9 SUMO inh | p47phox inh | 14-3-3 Bad inh
COc1ccc(S(=O)(=O)N2CCCC2c2cccs2)cc1 (configuration not stated) | 2.7 | 2.0 | -13.6 | -1.5
Cc1cccc(N2CCN(C(=O)c3cc(COc4ccc(F)c(F)c4)on3)CC2)n1 | / | -6.0 | / | /
CCc1nnc(SCc2cn3c(C)cc(C)nc3n2)n1N | / | 9.1 | -2.4 | /
Cc1ccccc1-c1cc2c(nn1)-c1ccccc1C2=O | / | 88.4* | -6.5 | /
O=C(C1CCCN(Cc2cccc(F)c2)C1)N1CCCCC1 (configuration not stated) | -6.8 | 14.5 | 2.2 | 86.2*
O=C(COC(=O)CN1C(=O)c2ccccc2C1=O)NC1CCCCC1 | / | 6.4 | / | /
Nc1cc(C(=O)O)ccc1Nc1ccc(F)c(F)c1 | 1.1 | 10.5 | 30.2* | 2.0
COc1ccc(-c2nc(C(N)=O)c3[nH]c(=O)n(-c4cccc(Cl)c4)c3n2)cc1OC | 3.2 | 7.1 | 36.9* | 61.3
O=c1/c(=C\c2cc([N+](=O)[O-])cc([N+](=O)[O-])c2O)sc2nc3ccccc3n12 | 30.4* | 25.7 | -76.2 | 75.0*
O=C(c1cccc([N+](=O)[O-])c1)c1ccc2c(c1)OCCOCCOCCOCCO2 | -2.6 | 0.9 | -7.0 | -3.7
CCOC(=O)C1=C(Cc2ccc(OC)cc2)C(=O)c2ccccc2C1=O | 2.8 | 9.3 | 92.7* | -15.5
O=C(Nc1nc(-c2ccccc2)cs1)c1ccco1 | 65.9* | -8.8 | -15.1 | 10.3
Cc1cccc(NC(NC(=O)c2ccccc2[N+](=O)[O-])C(Cl)(Cl)Cl)c1 (configuration not stated) | -6.0 | -7.8 | -1.5 | -1.9
COc1cccc(N2CC(O)=C(c3nc4ccccc4c(=O)[nH]3)C2=N)c1 | 4.7 | 37.7 | 10.6 | 0.4
Clc1ccc(OCCCn2cncn2)cc1Cl | 93.0*[fluorescence artefact?] | 10.9 | -1.5 | 85.9*
CCOC(=O)Cn1c(=O)cnc2ccccc21 | 2.6 | -0.6 | 31.8* | 1.5
Cc1ccc(Cn2c(Cc3ccccc3)nc3ccccc32)cc1 | 1.8 | -29.5 | -20.8 | 66.5
Cc1ccc(CSCC(=O)NCc2ccco2)cc1 | 1.1 | 0.8 | 1.6 | 89.0*
COC(=O)[C@H](CCSC)NC(=O)Nc1ccc(S(N)(=O)=O)cc1 | -4.1 | 9.1 | 19.2 | -1.6
O=C(c1ccccc1)N1CCN(C(=O)c2cccnc2)CC1 | / | -0.2 | / | /
CCOc1ccc(-n2c(SCC(=O)Nc3ccccc3CC)nc3n[nH]c(C)c3c2=N)cc1 | -2.6 | 4.3 | -1.5 | 19.4
CCn1cc(C(=O)Nc2cccc(C)c2)c(=O)c2ccc(C)nc21 | -2.5 | 6.5 | -17.3 | 6.4
CC(C)c1ccc(NS(=O)(=O)c2ccc3[nH]cc(C(=O)N4CCC(C(N)=O)CC4)c(=O)c3c2)cc1 | 8.4 | -6.0 | -7.0 | 96.1*[fluorescence artefact?]
CC1CCN(Cc2cc(=O)oc3cc(O)c(Cl)cc23)CC1 | / | 55.2* | / | /
Cc1ccc(/C=C/c2nc3ccccc3s2)s1 | 0.9 | 8.3 | -40.1 | 77.5*
SMILES | eIF4E-4G inh | UBC9 SUMO inh | p47phox inh | 14-3-3 Bad inh
Cc1cc(C)nc(Nc2ncc(O)n2-c2ccccc2)n1 | -1.8 | 29.8 | -8.5 | 1.2
NC(=O)CC(NC(=O)Cc1cccc2ccccc12)c1ccc(NC2CCCCCCC2)c([N+](=O)[O-])c1 (configuration not stated) | -2.5 | 44.9 | 14.9 | 20.9
N#CC1=C2N=C(N)c3ccccc3N2C2=C(C(=O)CCC2)C1c1ccc(F)cc1 (configuration not stated) | 94.0* | 11.4 | -3.7 | -8.5
CSCC[C@@H](C(=O)O)N1Cc2ccccc2C1=O | 6.0 | 23.5 | 1.6 | 81.5*
O=C(OCc1ccccc1)/C(=C/c1ccc(Cl)cc1)NC(=O)c1ccccc1Cl | 0.5 | 28.5 | -3.1 | 80.1*
CCOC(=O)c1oc2cccc(O)c2c1CN(Cc1ccccc1)C(C)=O | 4.6 | 20.5 | 32.8* | -6.5
